# Sampled rows, rich in hits. Any-hit rate of the full collection: about 2.1%.
# rat GALR2 ag: activates the rat galanin receptor 2. O08726. cell-based GALR2 agonist screen. actives 0.5% (n = 16,000). activation, % at 10 µM; in the data active means activation above about 15%
# OPRK1 antag MB: antagonists of human kappa opioid receptor OPRK1, Maybridge library; P41145; OPRK1 cells, antagonist mode, fluorescence readout; inhibition, % at 9 µM; actives 0.4% (n = 16,000); in the data active means inhibition above about 50%
# TLR4-MyD88 inh: inhibitors of human TLR4-MyD88 binding; actives 0.06% (n = 16,000); inhibition, % at 10 µM; Cell-based TLR4-MyD88 binding inhibition assay; O00206; in the data active means inhibition above about 45%
# Target sequence (O00206 whole entry, looked up): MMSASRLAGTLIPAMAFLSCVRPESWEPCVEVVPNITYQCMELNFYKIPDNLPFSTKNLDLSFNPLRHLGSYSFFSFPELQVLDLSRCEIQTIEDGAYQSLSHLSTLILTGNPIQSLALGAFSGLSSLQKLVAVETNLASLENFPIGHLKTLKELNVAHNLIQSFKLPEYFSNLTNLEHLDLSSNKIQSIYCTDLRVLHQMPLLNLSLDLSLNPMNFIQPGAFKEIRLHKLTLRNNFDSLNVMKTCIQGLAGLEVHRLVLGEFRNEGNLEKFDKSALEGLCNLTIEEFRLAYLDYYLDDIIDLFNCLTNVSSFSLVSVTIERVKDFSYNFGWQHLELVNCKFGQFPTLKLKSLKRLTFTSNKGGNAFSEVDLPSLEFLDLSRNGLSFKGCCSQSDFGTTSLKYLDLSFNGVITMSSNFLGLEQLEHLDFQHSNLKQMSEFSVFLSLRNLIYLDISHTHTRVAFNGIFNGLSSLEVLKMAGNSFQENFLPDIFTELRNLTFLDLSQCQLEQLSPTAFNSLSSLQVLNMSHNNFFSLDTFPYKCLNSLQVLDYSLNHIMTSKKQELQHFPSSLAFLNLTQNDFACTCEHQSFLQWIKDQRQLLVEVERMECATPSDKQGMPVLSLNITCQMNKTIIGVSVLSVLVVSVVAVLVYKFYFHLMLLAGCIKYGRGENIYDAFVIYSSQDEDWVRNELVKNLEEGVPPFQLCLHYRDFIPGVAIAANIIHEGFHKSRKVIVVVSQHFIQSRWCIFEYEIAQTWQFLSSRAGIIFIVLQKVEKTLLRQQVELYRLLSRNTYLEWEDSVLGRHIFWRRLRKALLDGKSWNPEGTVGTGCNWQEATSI
# S1P1 ag: S1P1 (human) receptor agonism | S1P1 agonist cell-based reporter assay | activation, % at 4.5 µM | actives 1.5% (n = 16,000); in the data active means activation above about 80%
# An asterisk follows results filed as active; / = no result given.
SMILES,rat GALR2 ag,OPRK1 antag MB,TLR4-MyD88 inh,S1P1 ag
Cc1oc(-c2ccc(Cl)cc2)cc1-c1ccn[nH]1,-4,27,-5,8
OCCCNNC(=S)Nc1ccc(Cl)cc1Cl,-5,24,2,9
Nc1c(C(=O)N/N=C/c2ccc3c(c2)OCO3)sc2nnc(-c3ccccc3)c(-c3ccccc3)c12,-21,80*,7,76
Nc1ncnc(Nc2cccc([N+](=O)[O-])c2)n1,-3,1,4,6
CSc1nnc(SC)n1/N=C(\N)c1cccc(C(F)(F)F)c1,-4,10,-2,-14
C/C(=N\NC(=S)NC(C)(C)C)c1sc(-c2ncc(C(F)(F)F)cc2Cl)nc1C,19*,-27,-2,-23
c1ccc(-c2nsc(-n3ccc(-c4cccs4)n3)n2)cc1,20*,8,-6,3
O=C(c1cc(Br)cc2c1OCC2)N1CCOCC1,-8,-2,-6,-18
S=C(SCc1ncon1)N1CCOCC1,-8,4,8,6
O=[N+]([O-])c1c(N2CCOCC2)ccc2nsnc12,55*,6,1,-2
O=C1CN(c2ccc(OC(F)(F)F)cc2)C(=O)CN1CC1CC1,44*,-7,6,3
CCOC(=O)/C(C#N)=C/c1ccc(OC)c(OC)c1,-2,16,-12,-4
O=[N+]([O-])c1ccc(SC2=NCCS2)c([N+](=O)[O-])c1,-8,24,-19,113*
COc1ccc(N2C(=O)C=CC2=O)cc1OC,-4,24,3,23
FC(F)(F)c1cc(-c2cccs2)nc2cc(-c3cccs3)nn12,30*,27,-2,-3
Oc1[nH]c2ccccc2c1N=Nc1nc(-c2ccc(Br)cc2)cs1,-7,15,-1,82*
COc1ccc(CCN2C(=O)CSC2=Nc2ccc(C(C)C)cc2)cc1OC,-8,-56,-1,108*
S=C(SCc1ncon1)N1CCCC1,-10,-11,10,83*
N/C(=N\OC(=O)c1ccc([N+](=O)[O-])o1)c1ccc(Oc2ccc(C(F)(F)F)cc2[N+](=O)[O-])cc1,-6,6,-3,5
CCOC(=O)c1cc(-c2csc(N/N=C/c3ccc(Cl)cc3)n2)on1,-6,6,-4,-10
CSC1=NCC(=O)N1Cc1cccc(Cl)c1,-4,6,0,4
COc1ccc(/C=C2\CC/C(=C\c3ccc(OC)c(OC)c3)C2=O)cc1OC,-9,7,-4,2
CC(=O)Nc1ccccc1-c1nnc(-c2ccc(C(C)(C)C)cc2)o1,-9,4,0,104*
O=S(=O)(Nc1cc(C(F)(F)F)cc(C(F)(F)F)c1)c1cccc2nsnc12,-3,17,3,89*
CCN(CC)c1ccc(/C=C/c2ccc([N+](=O)[O-])cc2C#N)cc1,-13,69*,7,104*
SMILES,rat GALR2 ag,OPRK1 antag MB,TLR4-MyD88 inh,S1P1 ag
CCOC(=O)C1=C(C)N2CCCN=C2S1,2,-1,6,-9
Cc1c(-c2nc(-c3ccc(C(C)(C)C)cc3)no2)n(C)oc1=O,-3,12,2,95*
Cc1ccc(Cn2nc(C(=O)O/N=C(\N)c3ccccc3)cc2C)cc1,-9,4,-13,100*
O=C(OC1CCSC1)c1cc(C(F)(F)F)cc(C(F)(F)F)c1 (stereo unspecified),-9,7,12,120*
O=C(Nc1ccc(F)cc1)C(=S)NCc1ccccc1,-7,-14,-6,-14
CNc1nnc(SCc2csc3ccccc23)s1,-6,2,13,118*
c1ccc(COc2ccc(CCC3OCCO3)cc2)cc1,15*,8,10,31
CCOc1ccccc1NC(=S)NCCO,-8,-5,-4,-12
Cn1cnc(S(=O)(=O)NCc2c(Cl)cccc2Sc2ccc(Cl)cc2)c1,-7,0,3,7
CCOC(=O)c1cc(NS(=O)(=O)c2cccc3nonc23)ccc1N1CCCCC1,-9,0,-8,3
O=[N+]([O-])c1ccc(OS(=O)(=O)c2cccc3nsnc23)cc1,47*,-4,6,13
O=S(=O)(NCCSCc1csc2ccc(Cl)cc12)c1ccc(Cl)cc1,-5,-23,16,90*
CC(=O)SC1CC(=O)N(c2ccc(Cl)cc2)C1=O (stereo unspecified),-8,-10,-6,-9
O=C(/C(=C\c1cccs1)c1ccsc1)N1CCOCC1,-5,-12,6,-4
Cc1nc(Nc2ccccc2)sc1C(=O)c1ccc2c(c1)OCCCO2,-5,11,11,20
Cc1nc2ccccn2c1C(=O)NNS(=O)(=O)c1sc2ccc(Cl)cc2c1C,-6,-3,-3,100*
O=C(NCC1CC1)Nc1ccc(OCc2ccccc2)cc1,-5,24,-4,-1
Cc1nc2ccccc2[nH]c1=O,-8,-3,-8,-4
Cc1cc(-c2nnc(-c3cccc(C(F)(F)F)c3)o2)no1,-3,18,-1,80*
O=C(CN1C(=O)c2ccccc2C1=O)NCc1csc(-c2cccs2)n1,-3,-10,11,2
O=[N+]([O-])c1ccc(N/N=C/c2ccc(-c3cccs3)s2)nc1,-12,79*,17,71
C[C@]12C=C(C#N)C[C@@]1(C)C=C(C#N)C2,-6,18,-3,4
O=S(=O)(NCc1csc2ccc(Cl)cc12)c1ccc(C(F)(F)F)cc1,9,-2,5,-5
O=S(=O)(Nc1ccc(F)c(Cl)c1)c1cc(Br)c(Br)s1,-10,-21,-15,90*
CCOC(=O)/C(C#N)=C/Nc1nc2ccc(C)cc2s1,-5,0,-8,87*
SMILES,rat GALR2 ag,OPRK1 antag MB,TLR4-MyD88 inh,S1P1 ag
CCOC(=O)c1sc(N/N=C/c2cccs2)c2c1CC(C)(C)CC2=O,19*,-3,1,3
COc1ccc(Oc2ccc([N+](=O)[O-])c(Oc3ccc(OC)cc3)n2)cc1,-5,2,-2,88*
COc1ccc(CC(C)=C(C#N)C#N)cc1OC,-3,25,7,-10
COc1cc(C(F)(F)F)nc2ccc(C)c(NC(=O)Nc3ccccc3)c12,-9,-11,-7,4
O=C(Nc1ccccc1)OCc1cc(-c2ccccc2)c(C(F)(F)F)s1,-10,6,2,94*
N/C(=N\OC(=O)c1c(F)cccc1F)c1cccc(-n2cccc2)c1,-6,5,2,95*
COC(=O)c1sc2ccccc2c1Cl,-3,2,14,107*
O=C(CSc1nnc(-c2ccc(C(F)(F)F)cc2)o1)c1ccc(F)cc1,-6,9,5,-5
N#Cc1c(S/C=C(\O)c2cc3ccccc3o2)nc2c(c1C(F)(F)F)CCCC2,-16,77*,6,22
COc1ccc(N=Nc2ccc(OC)c(OC)c2)cc1OC,0,-4,-5,93*
Oc1c(Cl)cc(Cl)cc1C1Nc2cc(Cl)c(C(F)(F)F)cc2N1 (stereo unspecified),-8,57*,-10,106*
N#C/C(=C\Nc1cc(C(F)(F)F)cc(C(F)(F)F)c1)S(=O)(=O)c1ccc(Cl)cc1,-10,28,-4,87*
N/C(=N\OC(=O)c1cccc(C(F)(F)F)c1)C1CSCCS1 (stereo unspecified),-3,-7,0,-1
O=C(O)Cc1csc2ccccc12,-6,-4,-5,2
